Read-out in test [1]: Epidermal growth factor receptor (EGFR), EGFR (gene 1956)
Put plainly: BSK_hDFCGF_EGFR: BioMAP Diversity Plus: hDFCGF Assay for Epidermal growth factor receptor (EGFR) Biomarker Activity (AID 2283057). The settings on record: primary human foreskin fibroblasts; actives raise or lower the signal. The method, boiled down:
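EGFR levels by ELISA in human dermal fibroblast cultures, 24 h post-treatment, fitted bidirectionally versus DMSO. Parallel wells stained with sulforhodamine B to detect overt cytotoxicity.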

Read-out in test [2]: Interleukin-8 (IL8), CXCL8 (gene 3576)
Kind of test: BSK_hDFCGF_IL8: BioMAP Diversity Plus: hDFCGF Assay for Interleukin-8 (IL8) Biomarker Activity (AID 2283058). Conditions: primary human foreskin fibroblasts; actives raise or lower the signal. The gist of the method:
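Primary human foreskin fibroblasts (hDFCGF system) dosed with chemical; IL-8 measured by ELISA 24 hours later. Bidirectional curve fitting relative to DMSO baseline; cytotoxicity tracked in parallel cultures by SRB total protein staining.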

Test [3] can be described thus: BSK_hDFCGF_Proliferation: Cell Proliferation Assessment in the BioMAP Diversity Plus: hDFCGF Assay (AID 2283059).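 Note: curves fitted for both rise and fall of signal versus DMSO baseline.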 Conditions: primary human foreskin fibroblasts. The method, boiled down:
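Sub-confluent human foreskin fibroblast cultures receive test chemical […]. Relative cell number is quantified by sulforhodamine B staining (0.1%, after 10% TCA fixation) at 560 nm, with bidirectional fitting referenced to DMSO.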

Read-out in test [4]: Macrophage colony-stimulating factor (MCSF), CSF1 (gene 1435)
Put plainly: BSK_hDFCGF_MCSF: BioMAP Diversity Plus: hDFCGF Assay for Macrophage colony-stimulating factor (MCSF) Biomarker Activity (AID 2283060). The settings on record: primary human foreskin fibroblasts; actives raise or lower the signal. The method, boiled down:
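Human foreskin fibroblast primary cultures; M-CSF measured by ELISA 24 hours after chemical dosing. Bidirectional fitting relative to DMSO, with overt cytotoxicity tracked by parallel SRB total-protein staining (0.1% SRB, 10% TCA fixation, 560 nm).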

The nature of test [5]: BSK_hDFCGF_SRB: Viability Assessment in the BioMAP Diversity Plus: hDFCGF Assay (AID 2283061).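 Note: cells exposed to compound for 24 h before the read.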 The settings on record: primary human foreskin fibroblasts. The method, boiled down:
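Human foreskin fibroblasts in 96-well plates were treated 24 h. Total protein was measured by 0.1% SRB staining after 10% TCA fixation, read at 560 nm. Data were fitted bidirectionally against DMSO.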

Read-out in test [6]: TIMP metallopeptidase inhibitor 1 (TIMP1), TIMP1 (gene 7076)
Kind of test: BSK_hDFCGF_TIMP1: BioMAP Diversity Plus: hDFCGF Assay for TIMP metallopeptidase inhibitor 1 (TIMP1) Biomarker Activity (AID 2283062). The settings on record: primary human foreskin fibroblasts; actives raise or lower the signal. The gist of the method: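 Human foreskin fibroblast primary cultures dosed for 24 h; secreted/surface TIMP-1 quantified by ELISA. Bidirectional curve fitting against DMSO baseline; cytotoxicity tracked in parallel cultures by SRB total-protein staining.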

Read-out in test [7]: Monokine induced gamma interferon (MIG), CXCL9 (gene 4283)
Put plainly: BSK_hDFCGF_MIG: BioMAP Diversity Plus: hDFCGF Assay for Monokine induced gamma interferon (MIG) Biomarker Activity (AID 2283063). Conditions: primary human foreskin fibroblasts; actives raise or lower the signal. The gist of the method: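 MIG/CXCL9 measured by ELISA 24 h after dosing primary human skin fibroblasts. Activity fitted in both directions against DMSO controls. Cytotoxicity was checked in parallel cultures by SRB staining read at 560 nm.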

Read-out in test [8]: Matrix Metallopeptidase 1 (MMP1), MMP1 (gene 4312)
Put plainly: BSK_hDFCGF_MMP1: BioMAP Diversity Plus: hDFCGF Assay for Matrix Metallopeptidase 1 (MMP1) Biomarker Activity (AID 2283064). Conditions: primary human foreskin fibroblasts; actives raise or lower the signal. The method, boiled down:
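ELISA read-out of MMP1 from human foreskin fibroblasts (primary skin cells), 24 h post-dose. Gain or loss of signal was fitted bidirectionally versus DMSO negative control; cytotoxicity was checked by SRB in parallel cultures.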

Read-out in test [9]: Vascular cell adhesion molecule 1 (VCAM1), VCAM1 (gene 7412)
Kind of test: BSK_hDFCGF_VCAM1: BioMAP Diversity Plus: hDFCGF Assay for Vascular cell adhesion molecule 1 (VCAM1) Biomarker Activity (AID 2283065).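 For AC50: VCAM-1 protein level quantified by ELISA after 24 h chemical exposure.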 Conditions: primary human foreskin fibroblasts; actives raise or lower the signal. The method, boiled down:
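Human foreskin fibroblast primary cells dosed with chemical, VCAM-1 measured by ELISA at 24 h. Bidirectional curve fitting relative to DMSO as negative control/baseline.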

Read-out in test [10]: Plasminogen activator inhibitor-1 (PAI1), SERPINE1 (gene 5054)
Kind of test: BSK_hDFCGF_PAI1: BioMAP Diversity Plus: hDFCGF Assay for Plasminogen activator inhibitor-1 (PAI1) Biomarker Activity (AID 2283066). Conditions: primary human foreskin fibroblasts; actives raise or lower the signal. The gist of the method: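 PAI-1 levels in human dermal foreskin fibroblasts were quantified by ELISA 24 h after dosing, with gain or loss analysed against DMSO. Overt cytotoxicity was checked by sulforhodamine B total-protein staining in parallel cultures.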

Read-out in test [11]: Intercellular Adhesion Molecule 1 (ICAM1), ICAM1 (gene 3383)
Put plainly: BSK_KF3CT_ICAM1: BioMAP Diversity Plus: KF3CT Assay for Intercellular Adhesion Molecule 1 (ICAM1) Biomarker Activity (AID 2283067). Conditions: primary human keratinocytes with fibroblasts; actives raise or lower the signal. The method, boiled down: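 Human keratinocyte–foreskin fibroblast co-culture was treated for 24 h. Cell-surface ICAM-1 was quantified by ELISA, fitted bidirectionally relative to DMSO. Cytotoxicity was checked in parallel cultures by SRB total-protein staining.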

Read-out in test [12]: Interferon-gamma inducible Protein 10 (IP10), CXCL10 (gene 3627)
Kind of test: BSK_KF3CT_IP10: BioMAP Diversity Plus: KF3CT Assay for Interferon-gamma inducible Protein 10 (IP10) Biomarker Activity (AID 2283068). Conditions: primary human keratinocytes with fibroblasts; actives raise or lower the signal. The method, boiled down:
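ELISA read-out of IP-10 after 24 h chemical dosing of human skin primary co-culture (keratinocytes, foreskin fibroblasts). Gain or loss of signal relative to DMSO, bidirectional curve fit.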

Test [13] in a line: BSK_KF3CT_SRB: Viability Assessment in the BioMAP Diversity Plus: KF3CT Assay (AID 2283069).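 Note: read 24 h after compound addition.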 Conditions: primary human keratinocytes with fibroblasts. The gist of the method:
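SRB read-out at 560 nm (0.1% stain, TCA-fixed cells) gauges overt cytotoxicity in a human skin keratinocyte–fibroblast co-culture 24 h post-dosing. Signal change was fitted bidirectionally relative to DMSO control.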

Read-out in test [14]: Interleukin-1 alpha (IL1a), IL1A (gene 3552)
Put plainly: BSK_KF3CT_IL1a: BioMAP Diversity Plus: KF3CT Assay for Interleukin-1 alpha (IL1a) Biomarker Activity (AID 2283070). Conditions: primary human keratinocytes with fibroblasts; actives raise or lower the signal. The method, boiled down: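 Primary skin co-culture (keratinocytes, foreskin fibroblasts), 24 h exposure; ELISA for IL-1a; bidirectional curve fit vs DMSO.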

Read-out in test [15]: TIMP metallopeptidase inhibitor 2 (TIMP2), TIMP2 (gene 7077)
Put plainly: BSK_KF3CT_TIMP2: BioMAP Diversity Plus: KF3CT Assay for TIMP metallopeptidase inhibitor 2 (TIMP2) Biomarker Activity (AID 2283071). Conditions: primary human keratinocytes with fibroblasts; actives raise or lower the signal. The method, boiled down: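 TIMP-2 measured by ELISA at 24 h in human keratinocyte/fibroblast primary co-cultures exposed to chemicals. Both increases and decreases were fitted against DMSO. Parallel cultures were stained with SRB for total protein as an overt-cytotoxicity check.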

Read-out in test [16]: Transforming growth factor beta 1 (TGFb1), TGFB1 (gene 7040)
Kind of test: BSK_KF3CT_TGFb1: BioMAP Diversity Plus: KF3CT Assay for Transforming growth factor beta 1 (TGFb1) Biomarker Activity (AID 2283072). The settings on record: primary human keratinocytes with fibroblasts; actives raise or lower the signal. The gist of the method: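 ELISA quantifies TGF-b1 at 24 h post-dose in a primary human skin co-culture of keratinocytes and fibroblasts, with gain or loss judged against DMSO. Parallel SRB total-protein staining flags overt cytotoxicity.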

Read-out in test [17]: C-C motif chemokine 2 (Homo sapiens) (UniProt P13500)
Kind of test: BSK_KF3CT_MCP1: BioMAP Diversity Plus: KF3CT Assay for Monocyte Chemoattractant Protein 1 (MCP1/CCL2) Biomarker Activity (AID 2283073). Conditions: primary human keratinocytes with fibroblasts; actives raise or lower the signal. The gist of the method: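 Human keratinocyte–foreskin fibroblast co-culture; MCP-1 measured by ELISA 24 h after dosing. Bidirectional fit vs DMSO; cytotoxicity tracked by SRB total protein in parallel cultures.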

Read-out in test [18]: Matrix Metallopeptidase 9 (MMP9), MMP9 (gene 4318)
Put plainly: BSK_KF3CT_MMP9: BioMAP Diversity Plus: KF3CT Assay for Matrix Metallopeptidase 9 (MMP9) Biomarker Activity (AID 2283074).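 For AC50: MMP9 protein level quantified by ELISA in the co-culture.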 The settings on record: primary human keratinocytes with fibroblasts; actives raise or lower the signal. The method, boiled down: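 ELISA read-out of MMP-9 at 24 h post-dosing in a co-culture of human skin keratinocytes and foreskin fibroblasts. Gain or loss of signal was fitted in both directions against DMSO.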

Read-out in test [19]: urokinase plasminogen activator (uPA), PLAU (gene 5328)
Put plainly: BSK_KF3CT_uPA: BioMAP Diversity Plus: KF3CT Assay for urokinase plasminogen activator (uPA) Biomarker Activity (AID 2283075). The settings on record: primary human keratinocytes with fibroblasts; actives raise or lower the signal. The method, boiled down: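 Skin co-culture (keratinocytes + foreskin fibroblasts), human primary; 24 h post-dose; uPA by ELISA; gain/loss fit vs DMSO baseline.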

Read-out in another test: CD40, CD40 (gene 958)
Kind of test: BSK_LPS_CD40: BioMAP Diversity Plus: LPS Assay for CD40 Biomarker Activity (AID 2283076). Conditions: primary human HUVEC with PBMC; actives raise or lower the signal. The method, boiled down:
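HUVEC plus PBMC co-culture stimulated with LPS; CD40 quantified by ELISA 24 h after compound dosing. Fitting was bidirectional relative to DMSO. SRB staining of parallel cultures flagged overt cytotoxicity.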

SMILES strings stand for the structures. Calls of active or inactive are those of the source. Rule for the calls: active = hit-call score of the fitted dose curve at least 0.9, where 1 is the maximum; inactive = score below 0.9.

In the case of `O=C(O)CN(CC(=O)O)CC(=O)O`, the outcome in test [1], in test [2], in [3], in test [4], in [5] and in test [6] was inactive. In addition, the result in test [7], in test [8], in test [9], in [10], in [11] and in test [12] was inactive. Moreover, the result in test [13], in [14], in test [15], in test [16], in test [17] and in test [18] was inactive. Further, the outcome in test [19] was “inactive”; with CD40, CD40 (gene 958), “inactive”.

As for `Oc1ccccc1O`, the result in test [1], in test [2], in test [5], in test [6], in [8] and in test [10] was inactive. The result in test [12], in [13] and in test [15] was inactive. Besides, the AC50 in test [3] is 12 µM (active); in test [4] it was 13.3 µM (active); in test [7], 11.2 µM (active); in test [9], 2.5 µM (active); in test [11], 4.58 µM (active); in test [14], 4.75 µM (active). In addition, the AC50 is 10.4 µM (active) in test [16]; 1.14 µM (active) in [17]; 8.72 µM (active) in [18]; 20 µM (active) in test [19]; 7.33 µM (active) in the test with CD40, CD40 (gene 958).

On to `CC(N)=O`, for which the result in test [1], in [2], in [3], in [4], in test [5] and in test [6] was inactive. Further, the result in test [7], in test [8], in test [9], in [10], in [11] and in test [12] was inactive. For the same molecule, the result in test [13], in test [14], in test [16], in test [17], in [18] and in test [19] was inactive. Also, in the test with CD40, CD40 (gene 958), the result was inactive.

For `CCCCC(CC)COC(=O)CCCCCCCC(=O)OCC(CC)CCCC` (configuration not stated), the outcome in [1], in [2], in test [3], in test [4], in test [5] and in test [6] was inactive. Moreover, the outcome in [7], in test [8], in test [9], in test [10], in test [11] and in test [12] was inactive. The result in test [13], in [14], in [15], in test [16], in test [17] and in test [18] was inactive. Moreover, the outcome is “inactive” in [19] and “inactive” in the test with CD40, CD40 (gene 958).

As for `CCOCCOCCO`, the outcome in [1], in test [2], in [3], in test [4], in [5] and in test [6] was inactive. In addition, the outcome in test [7], in [8], in test [9], in test [10], in test [11] and in test [12] was inactive. Besides, the outcome in test [13], in [14], in test [16], in test [17], in [18] and in test [19] was inactive. In addition, the outcome with CD40, CD40 (gene 958) was inactive.

For the molecule `CCCC[C@H]1CN(CC2CCOCC2)C(=O)OC12CCN(C1(C)CCN(C(=O)c3c(C)ncnc3C)CC1)CC2`, the outcome in [1], in test [2], in [3], in test [4], in test [5] and in test [6] was inactive. Also, the outcome in test [7], in test [8], in test [9], in test [10], in [11] and in [12] was inactive. Further, the result in test [13], in test [14], in test [15], in [16], in test [17] and in test [18] was inactive. In addition, the outcome was “inactive” in test [19] and “inactive” with CD40, CD40 (gene 958).

`CC(C)(C)c1ccccc1`: the result in test [1], in test [2], in test [3], in [4], in test [5] and in test [6] was inactive. In addition, the result in [7], in test [8], in [9], in test [10], in [11] and in test [12] was inactive. Besides, the outcome in [13], in test [14], in test [16], in test [17], in [18] and in [19] was inactive. Also, the outcome in the test with CD40, CD40 (gene 958) was inactive.
